DT40 TDP1 CPT: growth inhibition of DT40 Tdp1-/-;hTDP1 cells with camptothecin (screen for TDP1 inhibitors); chicken DT40 Tdp1-/-;hTDP1 cells + 20 nM CPT, ATP luminescence, 48 h; Potency, µM (highest dose often 46.2 µM), for the others: top-dose activity change, negative = growth inhibition, usual class: inhibitors; 420,000 compounds, 12% hits; note: % is set by controls: 0 for no effect and ±100 for the full control effect; nearly all actives have a fitted effect of over 55% in size
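Chicken DT40 Tdp1-/- cells stably complemented with human TDP1 were seeded at 400 cells/well in medium containing 20 nM camptothecin, exposed to pin-transferred compounds, and grown at 37 °C for at least 48 hr. Viability was read as ATP luminescence.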
HT1080 IDH1KD tx: HT-1080 IDH1 knockdown cell toxicity (counter line). HT-1080 IDH1 knockdown viability, ATP luminescence, 48 h. Potency, µM (titrated, usually from 46.1 µM), inactives show at the highest dose activity, negative = toxicity, usual class: cytotoxic. 360,000 compounds, 2% hits;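 note: 0% = DMSO wells and -100% = cell-free medium wells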
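IDH1KD HT-1080 cells, 750/well, RPMI + 5% FBS; compound pinned after 2 h settling; 48 h, 37 °C; CellTiter-Glo luminescence; % activity normalised to DMSO and no-cell wells; curves fitted, classed by r2 and efficacy.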
HepG2 tox: HepG2 cytotoxicity, counter-screen for TGF-b inhibitors | HepG2 CAGA-GFP viability, ATP luminescence, 18 h | Potency, µM (series often up to 46.1 µM), without a hit: at the highest dose activity change, negative = cytotoxicity, usual class: cytotoxic | 410,000 compounds, 0.76% hits | AID 588856
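CellTiter-Glo luminescence gave cytotoxicity after 18 hours at 37 degrees C. The cells were HepG2 CAGA-GFP in 1% FBS DMEM, stimulated with 500 pg/mL TGF-beta after compound addition. %Activity was normalised to no-cell wells (complete cell-killing) and DMSO (no toxicity), and curves were fitted and classified.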
HT1080-NT tox: kills 2HG-producing HT-1080-NT fibrosarcoma cells; HT-1080-NT fibrosarcoma viability, CellTiter-Glo ATP luminescence, 48 h; Potency, µM (doses to about 46.1 µM), inactives show at the top dose activity, negative = less viability, most hits filed as cytotoxic; 360,000 compounds, 1.6% hits;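 note: NT is the 2HG producing partner of a matched IDH1 knockdown line; 0% = DMSO-treated cells and -100% = media-only wells without cells; nearly all actives have a fitted effect of over 55% in size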
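Viability by CellTiter-Glo luminescence after 48 h compound exposure at 37C of HT-1080-NT cells (750/well, RPMI, 5% FBS). % activity scaled between DMSO wells and medium-only wells, then curve-fitted and categorized by curve class.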
TGFb SMAD3 inh: TGF-b pathway inhibition | HepG2 CAGA-GFP TGF-b/SMAD3 reporter, GFP fluorescence, 18 h; TGF-beta stimulated, 500 pg/mL final | Potency, µM (doses to about 46.1 µM), inactives show at the highest dose activity, negative = inhibition, usual class: inhibitors | 410,000 compounds, 1.2% hits | AID 588855; note: % is set by controls: 0 for no effect and ±100 for the full control effect; nearly all actives have a fitted effect of over 65% in size
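First, reporter cells (HEPG2 CAGA-GFP) rested 2 h at 37 degrees C. Next, compounds were pinned in and TGF-beta added to 500 pg/mL final. After 18 h, GFP was imaged per cell and summed per well.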
TDP1 cell noCPT: qHTS for Inhibitors of human tyrosyl-DNA phosphodiesterase 1 (TDP1): qHTS in cells in absence of CPT | DT40 Tdp1-/- hTDP1 cells, no CPT, ATP luminescence, 48 h | Potency, µM (top dose mostly 46.2 µM), for the others: top-dose activity change, negative = growth inhibition, hits mostly inhibitors | 420,000 compounds, 15% hits; note: % is set by controls: 0 for no effect and ±100 for the full control effect; nearly all actives have a fitted effect of over 55% in size
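Growth kinetics read by CellTiter-Glo luminescence after ≥48 hr at 37 °C. Cells: DT40 Tdp1-/- stably carrying human TDP1, 400 per well, compound exposure in the absence of CPT (DMSO vehicle).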
* = called active by the depositor; u = inconclusive; x = not tested or not shown; [ ] = dose if it differs, or a comment. Hits are enriched below; roughly 17% of the tested compounds scored in any of these assays. Calls come from the whole dose curve; as a rule, active = well fitted curve in the direction sought with a large enough effect; inconclusive = small, poorly fitted or top-dose-only effect, or another doubt; inactive = no such curve, though single readings can be large; an effect the other way counts as inactive or inconclusive. Potency is the fitted concentration of half-maximal effect.

SMILES | DT40 TDP1 CPT | HT1080 IDH1KD tx | HepG2 tox | HT1080-NT tox | TGFb SMAD3 inh | TDP1 cell noCPT
COC(=O)c1c(NC(=O)c2nc(SCc3ccc(C)cc3)ncc2Cl)sc2c1CCCC2 | -8.4% | x | -42.0% | x | -1.3% | -9.3%
Cc1noc(C)c1C(=O)N1CCC[C@@]2(CCN(Cc3ccccc3)C2)C1 | 6.2% | x | x | x | x | -5.0%
COc1ccc(C(=O)Nc2ccc3nc(SCC(=O)N4CCCc5ccccc54)sc3c2)cc1 | 9.2µM* | x | -25.9% | x | u | 18.4µM*
O=C(Nc1ccccc1Cl)c1cc(C2CCCCN2C(=O)CCCc2ccccc2)on1 (configuration not stated) | 29.1µM* | -0.6% | -27.3% | 1.7% | 5.6% | 23.1µM*
CN1C(=O)N(c2ccc(Cl)cc2)C(C)(O)CC1(C)C (configuration not stated) | -17.5% | 0.3% | 0.0% | -2.3% | 134.3% | 19.0%
COc1ccc(CN2COc3ccc4c(-c5ccc(OC)cc5)cc(=O)oc4c3C2)cc1 | 9.2µM* | x | -13.5% | x | 28.6% | 20.6µM*
O=C(CN1CCN(S(=O)(=O)c2cccc(F)c2)CC1)Nc1ccnn1C1CCCC1 | -26.0% | 2.2% | -1.3% | -5.1% | 0.7% | -11.2%
O=C(COc1ccc(Cl)cc1)N(Cc1ccco1)c1ccccn1 | -14.2% | x | -1.9% | x | u | -28.6%
CCn1c(-c2ccccc2F)nc2cc(C(=O)NCC3CCOCC3)cc(NC(C)=O)c21 | 23.1%[9.04 µM] | x | x | x | x | -21.5%
Cc1ccc(OC(=S)Nc2ccccc2)c(C)c1 | u | -5.2% | 5.3% | -9.3% | 0.0% | 16.4µM*
CCOC(=O)N(C)c1c(CC)nc2c(OCc3ccccc3)cccn12 | 20.6µM* | 6.4% | -11.5% | 10.1% | 0.1% | 23.1µM*
COc1ccc(CNc2nc3c(-c4cccc(C)c4)nnn3c3ccccc23)cc1 | u | x | -5.1% | x | 1.4% | u
CN(C)c1ccc(C(CNC(=O)c2ccccc2Br)c2c[nH]c3ccccc23)cc1 (configuration not stated) | -21.1% | -0.4% | 13.7% | 6.3% | 18.3% | -11.8%
COc1ccc(S(=O)(=O)Cc2ccc(C(=O)NC3CCCCCC3)o2)cc1 | 14.6µM* | -1.5% | 2.7% | 18.8% | -2.8% | u
COc1cc(OC)c(C2Nc3ccccc3-c3nnc(SCc4ccccc4)nc3O2)cc1OC (configuration not stated) | u | x | 4.1% | x | -0.5% | u
Cc1ccc(S(=O)(=O)N(C)Cc2ccc(C(=O)N/N=C/c3ccc(OC(F)F)cc3OC(F)F)cc2)cc1 | u | -26.6% | -3.5% | 5.2% | -27.0% | 23.1µM*
COc1ccc(C2CC(=O)Oc3c(C(CCN4CCN(c5ccccc5)CC4)c4ccc(N(C)C)cc4)c(OC)cc(OC)c32)cc1 (configuration not stated) | -33.8% | 3.7% | -5.0% | 4.0% | u | u
COc1ccc(OCc2ccc(-c3nc(C#N)c(N4CCC(C)CC4)o3)o2)cc1 | u | x | 4.2% | x | 18.7% | 23.1µM*
CCC(C)c1ccc(S(=O)(=O)N2CCN(C(=O)c3ccc(Cl)c(S(=O)(=O)N4CCOCC4)c3)CC2)cc1 (configuration not stated) | u | -27.3% | -18.1% | -10.4% | u | 18.4µM*
COc1ccc(C(=O)Nc2nc(-c3ccc([N+](=O)[O-])cc3)c(-c3ccc(OC)cc3)s2)cc1 | u | 2.9% | 18.4% | 9.2% | 3.3% | 10.3µM*
Cc1c(C(=O)N2CCOCC2)sc(NC(=O)CCl)c1C#N | 13µM* | 11.6µM* | -8.0% | 13µM* | -0.3% | 11.6µM*
COc1ccc(Cl)cc1NC(=O)CN(C)C(=O)c1ccc(N2CCCCCC2)c([N+](=O)[O-])c1 | 16.4µM* | -17.2% | 0.9% | -0.6% | -2.9% | 23.1µM*
